Reference: PubChem BioAssay AID493076 (National Center for Advancing Translational Sciences (NCATS), 2011)
This is one part of the list. Inconclusive results are not listed. Calls come from the whole dose curve; as a rule, active = well fitted curve in the direction sought with a large enough effect; inconclusive = small, poorly fitted or top-dose-only effect, or effect the other way, or another doubt; inactive = no such curve, though single readings can be large or run the other way. Residues, ends and D or L forms follow the SMILES beside them. *: point of attachment. OPac = O=C(CO*)c1ccccc1; Bz = O=C(c1ccccc1)*

These compounds were tested against Thyrotropin-releasing hormone receptor (Homo sapiens) (UniProt P34981) (assay: qHTS for Small Molecule Agonists and Allosteric Enhancers of Human TRH Receptor: Confirmation Screen for Enhancers). Details: TRH receptor cell assay, enhancer confirmation qHTS; series mostly up to 46.1 µM; activity change, negative = inhibition: at the top concentration.
Source text: NIH Chemical Genomics Center [NCGC]
NIH Molecular Libraries Probe Centers Network [MLPCN]
Assay Submitter (PI): Marvin Gershengorn
This project aims to identify small drug-like molecules that activate (agonists) the thyrotropin releasing hormone (TRH) receptor (TRHR) or enhance its TRH-stimulated activity (allosteric enhancers). TRHR, a drug-accessible cell surface receptor expressed in specific brain regions, and its ligand TRH have been implicated in several central nervous system disorders, including depression and anxiety. Small molecule TRHR agonists or allosteric enhancers that are metabolically stable and able to cross the blood-brain barrier might serve as probes to elucidate the roles of brain TRH receptors in animal models, and might be valuable as lead compounds for the development of drugs to treat patients with central nervous system disorders.
Upon TRHR-Gq activation in TRHR cells, intracellular calcium is released from stores in the endoplasmic reticulum. […] This primary screen measures compound-induced enhancement of an EC20 stimulation of the receptor by its native ligand.
For the HTS assay freshly prepared cells are plated at a density of 2000/well in 3 ul of complete DMEM medium containing 10% serum in 1536-well plates and cultured over night at 37 C in a humidified incubator with 5% CO2. The next day, 2 ul of a no wash calcium dye (ABD Bioquest) was added to the cells and plates were incubated at room temperature for 1 hour. For the assay, assay plates were loaded into the FDSS kinetic plate reader. A 10 cycle (1 second/cycle) baseline measurement is taken and then the FDSS online 1536 pintool delivers 23 nl of compound library (as well as TRH controls) to the plate. The plate is measured for kinetically at 1 cycle/sec for 180 seconds and is considered to be the agonist portion of the assay (eg, compounds which activate a positive calcium response during this portion are flagged as potential agonists). Following the 180 second read, 1 ul of either an EC20 (positive modulation assay) is delivered by an onboard pipette head. Measurements are taken kinetically for an additional 180 seconds.
TRHR FDSS Screening Protocol
1. Reagent, 3 uL 2000 cells/well 1536 TC treated Black plate in media containing 10% FCS
2. Time, 18 hours, 33.5C 5% CO2 (cells grown at 37C)
3. Reagent, 2 uL ABD fluo-8 Ca dye
4. Time, 30 min-1.5hrs hours, Room temp (6 plates/batch)
5. Detector, EX 480/EM 530C, FDSS 10 cycles baseline (1sec/cycle)
6. Compound, 23 nL of stock solution from library
7. Detector, EX 480/EM 530C, FDSS 230 cycles (1sec/cycle) Agonist mode
8. Compound, 1 ul EC20 of TRH made up in HEPES HBSS, 10 nM final
9. Detector, EX 480/EM 530C, FDSS 100 cycles (1sec/cycle) Potentiator mode
Note: 0% is about no effect.

Sequence of Thyrotropin-releasing hormone receptor (Homo sapiens) (P34981 whole entry, looked up): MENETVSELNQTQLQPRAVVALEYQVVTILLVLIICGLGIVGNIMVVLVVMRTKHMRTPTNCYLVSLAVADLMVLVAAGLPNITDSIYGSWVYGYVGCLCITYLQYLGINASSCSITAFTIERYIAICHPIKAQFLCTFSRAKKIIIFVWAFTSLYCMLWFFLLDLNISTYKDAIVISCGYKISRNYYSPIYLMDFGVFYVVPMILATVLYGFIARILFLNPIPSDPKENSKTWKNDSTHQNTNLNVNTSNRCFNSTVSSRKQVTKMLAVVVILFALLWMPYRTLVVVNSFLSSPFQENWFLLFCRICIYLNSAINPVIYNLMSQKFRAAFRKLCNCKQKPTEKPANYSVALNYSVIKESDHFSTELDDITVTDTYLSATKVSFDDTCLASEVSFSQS

Activity change, negative = inhibition, inactive:
Cc1nn(Cc2ccccc2)c(C)c1C(=O)N1CCN(CC(=O)Nc2ccccc2Cl)CC1 -4%
COc1cc(/C=C(\C#N)c2nc3ccccc3[nH]2)ccc1O -0.256%
C/C(=C\c1ccco1)CN1CCC(N2CCC(C(=O)N3CCOCC3)CC2)CC1 -0.0999%
N#Cc1ccc(Oc2cc(C(F)(F)F)nc(-c3ccccn3)n2)cc1 -2.68%
COc1ccc(CCn2ccc(O)c(Cc3ccc(Cl)cc3Cl)c2=O)cc1OC -5.51%
O=C(Nc1ccccc1)c1cccnc1Nc1ccccc1 -4.95%
CSc1nnnn1-c1c(C)cc(C)cc1C 2.92%
COc1cc(C2C3=C(CCCC3=O)OC3=C2C(=O)CCC3)ccc1OCC(=O)Nc1ccccc1 -3.25%
O=C(CNC(=O)c1ccccc1)NCC(=O)OCC(=O)c1ccccc1 (Bz-Gly-Gly-OPac) -2.83%
Cc1c(/C=N\NC(=O)c2cc3ccccc3o2)c2ccccc2n1C 2.39%
CCOc1cc(CN2CCCC(CO)(Cc3ccc(F)cc3F)C2)ccc1OC (stereo not given) 5.12%
NS(=O)(=O)c1cccc(NC(=O)CSc2nc3ccccc3n2-c2ccccc2)c1 -3.66%
Cc1csc(CN(C)C(=O)CC2C(=O)NCCN2CC(C)(C)C)n1 (stereo not given) -1.78%
NC(N)=Nc1nc(-c2ccccc2)c2cc(Cl)ccc2n1 -3.05%
O=c1[nH]c2cccnc2n(CCNc2ncc(C(F)(F)F)cc2Cl)c1=O 0.268%
Cc1ccc(-c2cn(S(=O)(=O)c3cccc([N+](=O)[O-])c3)nc2N)cc1 5.91%
COC(=O)C1=C(C)NC2=C(C(=O)c3ccccc32)C1c1ccc(-c2ccc(C(=O)O)cc2)o1 (stereo not given) 12%
Cc1cc(C)c2nc3nc(C)cc(C)c3c(N)c2c1 -10.9%
CC1=C(C)CC(C(=O)NC(C)CCc2ccccc2)C(C(=O)O)C1 (stereo not given) -4.33%
COC(=O)c1cc(N2CCNCC2)nc2ccccc12 -2.19%
C/C(=N/OC(=O)c1ccc(Br)cc1)c1ccc(C)cc1 -0.906%
O=C1C(=O)N(CCCO)C(c2ccccc2)/C1=C(\O)c1ccc(Br)cc1 (stereo not given) -0.976%
CC(=O)N1CCN(CC(=O)Nc2ccc(C)c(F)c2)CC1 1.27%
CC1(C)Cc2c(cnn2-c2cccc(F)c2)C(NC(=O)c2cc[n+]([O-])cc2)C1 (stereo not given) -3.62%
O=C1NC(=O)C2C1C(c1ccc([N+](=O)[O-])cc1)=NN2Cc1ccccc1 (stereo not given) -0.0147%
O=C(CN1C(=O)c2cccc3cccc1c23)Nc1ccccc1 -1.92%
CC(C)c1nnc(NC(=O)CCC(=O)N2CCN(c3cccc(Cl)c3)CC2)s1 -8.62%
O=c1o[nH]c(-c2ccccc2)c1N=Nc1c(F)cccc1Cl -7.87%
CCc1ccccc1NC(=O)/C(=C/c1ccccc1)c1ccccc1 0.209%
CN(C(=O)CSc1nnc(Nc2ccccc2)s1)C1CCS(=O)(=O)C1 (stereo not given) -2.15%
CCOc1ncccc1C(=O)OCC(=O)N1c2ccccc2CC1C (stereo not given) -1.35%
CC(=O)n1c(C=Nc2ccccc2)c(O)c2ccccc21 -1.01%
Cc1ccc(Cl)c(OCC(=O)N2CCc3ccccc3C2)c1 -14.7%
CCOC(=O)C1=C(O)/C(=C/c2cc(C)n(-c3ccccc3)c2C)N=C1C -3.74%
Cc1cc(S(=O)(=O)c2cc3ccc(O)c(C)c3oc2=O)ccc1F -3.01%
COc1ccc(Cl)cc1NC(=O)CN(C)Cc1ccc(OC)c(OC)c1 3.53%
CCc1nnc(NC(=O)[C@@H](NC(=O)c2cccc(C)c2)C(C)C)s1 -7%
Cc1ccc(S(=O)(=O)N2CCN(CC(=O)N/N=C/c3ccc(Br)s3)CC2)cc1 -4.75%
Cc1cccn2c(=O)c3cc(C(=O)NC4CCCCC4)sc3nc12 0.429%
c1cnc(N2CCN(c3ccc4ccccc4n3)CC2)nc1 -7.49%
